# Experimental data taken from paper PMC7862700, “An all-to-all approach to the identification of sequence-specific readers for epigenetic DNA modifications on cytosine”.
# Legend:
# Test in all cases: DAPPL (digital affinity profiling via proximity ligation, sequencing); 10 mM Tris-HCl pH 7.5, 50 mM NaCl, 1 mM DTT, 4% glycerol, room temperature, 30 min; GST-TFs on glutathione beads, 16-mer random dsDNA library, 0.1% formaldehyde crosslink after washing; high values mean tight binding
# Conditions in all cases: protein: recombinant; tags: N-terminal GST; dsDNA, one strand shown
# ELK1 = biological target: T1, ELK1 (Homo sapiens, UniProt P19419 1-428)
# T1 sequence: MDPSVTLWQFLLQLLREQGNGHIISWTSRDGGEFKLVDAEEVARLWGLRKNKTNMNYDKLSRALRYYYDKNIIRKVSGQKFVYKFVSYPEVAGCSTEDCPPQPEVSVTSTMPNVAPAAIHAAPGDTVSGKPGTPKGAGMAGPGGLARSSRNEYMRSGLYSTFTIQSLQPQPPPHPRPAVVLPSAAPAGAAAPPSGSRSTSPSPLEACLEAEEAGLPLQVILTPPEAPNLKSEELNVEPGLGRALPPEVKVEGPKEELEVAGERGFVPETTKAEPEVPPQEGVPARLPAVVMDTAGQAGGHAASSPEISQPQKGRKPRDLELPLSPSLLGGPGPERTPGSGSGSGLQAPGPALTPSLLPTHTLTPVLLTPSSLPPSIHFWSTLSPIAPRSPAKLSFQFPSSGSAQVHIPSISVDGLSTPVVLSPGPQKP
# In short: (§1)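 After expression in yeast as GST fusions, human transcription factors were bound to glutathione beads, DNA-barcoded and mixed with a tag-only sample. The pools were incubated with 200 nmole of a 16-mer random double-stranded DNA library in Tris/NaCl/DTT/glycerol buffer (30 min, room temperature), washed and crosslinked with 0.1% formaldehyde. Proximity ligation with BsaI/T4 ligase ran for 1 h at 37 °C, before PCR amplification and sequencing on an Illumina NextSeq500. Binding signal is a hexamer's read frequency for a factor divided by its frequency for the tag-only sample.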
# GABPA = biological target: T2, GABPA (Homo sapiens, UniProt Q06546 1-454)
# T2 sequence: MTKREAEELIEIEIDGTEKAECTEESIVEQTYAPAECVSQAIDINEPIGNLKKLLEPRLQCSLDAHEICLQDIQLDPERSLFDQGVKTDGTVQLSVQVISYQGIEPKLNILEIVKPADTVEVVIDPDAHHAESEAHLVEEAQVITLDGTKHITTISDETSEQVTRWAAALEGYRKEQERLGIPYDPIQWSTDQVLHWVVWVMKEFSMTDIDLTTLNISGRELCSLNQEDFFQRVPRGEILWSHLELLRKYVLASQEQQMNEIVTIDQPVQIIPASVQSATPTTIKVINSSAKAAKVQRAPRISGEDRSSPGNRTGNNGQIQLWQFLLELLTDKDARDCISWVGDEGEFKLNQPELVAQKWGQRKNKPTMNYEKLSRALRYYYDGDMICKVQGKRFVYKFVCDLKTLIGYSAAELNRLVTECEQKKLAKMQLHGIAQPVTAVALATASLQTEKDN
# In short: as §1
# ERG = biological target: T3, ERG (Homo sapiens, UniProt P11308 1-479)
# T3 sequence: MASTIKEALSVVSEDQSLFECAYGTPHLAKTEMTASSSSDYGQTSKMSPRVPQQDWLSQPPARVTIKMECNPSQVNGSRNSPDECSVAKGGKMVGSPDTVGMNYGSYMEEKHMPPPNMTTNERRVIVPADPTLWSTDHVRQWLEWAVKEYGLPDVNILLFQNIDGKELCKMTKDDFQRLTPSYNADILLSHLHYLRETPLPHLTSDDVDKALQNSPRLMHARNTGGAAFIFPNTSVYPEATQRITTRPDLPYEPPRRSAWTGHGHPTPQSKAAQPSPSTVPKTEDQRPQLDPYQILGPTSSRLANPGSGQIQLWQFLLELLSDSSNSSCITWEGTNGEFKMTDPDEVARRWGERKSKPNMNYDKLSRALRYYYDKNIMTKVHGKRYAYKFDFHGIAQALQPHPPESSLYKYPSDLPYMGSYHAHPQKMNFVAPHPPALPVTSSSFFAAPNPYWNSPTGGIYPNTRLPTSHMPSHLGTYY
# In short: as §1
# ELK3 = biological target: T4, ELK3 (Homo sapiens, UniProt P41970 1-407)
# T4 sequence: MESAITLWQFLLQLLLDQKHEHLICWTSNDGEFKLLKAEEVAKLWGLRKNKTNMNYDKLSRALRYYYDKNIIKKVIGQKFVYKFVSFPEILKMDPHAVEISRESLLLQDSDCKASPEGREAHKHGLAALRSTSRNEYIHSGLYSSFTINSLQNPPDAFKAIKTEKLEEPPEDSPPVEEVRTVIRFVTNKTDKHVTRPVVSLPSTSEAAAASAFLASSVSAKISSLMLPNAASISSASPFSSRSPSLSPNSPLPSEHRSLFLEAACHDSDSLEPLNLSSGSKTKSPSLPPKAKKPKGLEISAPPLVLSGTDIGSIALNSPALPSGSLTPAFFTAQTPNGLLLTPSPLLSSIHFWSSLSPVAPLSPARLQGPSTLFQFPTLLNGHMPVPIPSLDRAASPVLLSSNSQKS
# In short: as §1
# ETV5 = ETV5 (Homo sapiens, UniProt P41161 1-510)
# Sequence of ETV5 (P41161 whole entry): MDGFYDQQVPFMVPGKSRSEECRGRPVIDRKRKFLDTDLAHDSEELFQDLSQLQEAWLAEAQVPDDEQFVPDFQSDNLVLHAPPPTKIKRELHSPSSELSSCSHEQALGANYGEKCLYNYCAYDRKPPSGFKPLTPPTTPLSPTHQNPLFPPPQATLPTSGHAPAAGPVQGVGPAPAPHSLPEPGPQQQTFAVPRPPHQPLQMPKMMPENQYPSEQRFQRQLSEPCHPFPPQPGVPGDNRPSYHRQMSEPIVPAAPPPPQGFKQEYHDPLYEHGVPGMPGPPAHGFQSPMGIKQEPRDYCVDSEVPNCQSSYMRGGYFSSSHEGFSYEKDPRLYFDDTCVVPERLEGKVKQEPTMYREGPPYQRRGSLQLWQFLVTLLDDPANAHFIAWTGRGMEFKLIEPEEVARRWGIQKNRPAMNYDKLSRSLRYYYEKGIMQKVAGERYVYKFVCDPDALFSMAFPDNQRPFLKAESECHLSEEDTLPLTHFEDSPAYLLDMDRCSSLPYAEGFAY
# In short: as §1
# SPIC = biological target: T5, SPIC (Homo sapiens, UniProt Q8N5J4 1-248)
# T5 sequence: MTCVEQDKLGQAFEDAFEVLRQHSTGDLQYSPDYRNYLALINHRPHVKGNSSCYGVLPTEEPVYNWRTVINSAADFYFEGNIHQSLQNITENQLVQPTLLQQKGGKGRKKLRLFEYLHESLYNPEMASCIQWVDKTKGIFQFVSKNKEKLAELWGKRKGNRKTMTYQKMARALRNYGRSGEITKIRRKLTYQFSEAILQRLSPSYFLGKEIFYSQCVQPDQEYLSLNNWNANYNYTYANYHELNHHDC
# In short: as §1
# ELF4 = ELF4 (Homo sapiens, UniProt Q99607 1-663)
# Sequence of ELF4 (Q99607 whole entry): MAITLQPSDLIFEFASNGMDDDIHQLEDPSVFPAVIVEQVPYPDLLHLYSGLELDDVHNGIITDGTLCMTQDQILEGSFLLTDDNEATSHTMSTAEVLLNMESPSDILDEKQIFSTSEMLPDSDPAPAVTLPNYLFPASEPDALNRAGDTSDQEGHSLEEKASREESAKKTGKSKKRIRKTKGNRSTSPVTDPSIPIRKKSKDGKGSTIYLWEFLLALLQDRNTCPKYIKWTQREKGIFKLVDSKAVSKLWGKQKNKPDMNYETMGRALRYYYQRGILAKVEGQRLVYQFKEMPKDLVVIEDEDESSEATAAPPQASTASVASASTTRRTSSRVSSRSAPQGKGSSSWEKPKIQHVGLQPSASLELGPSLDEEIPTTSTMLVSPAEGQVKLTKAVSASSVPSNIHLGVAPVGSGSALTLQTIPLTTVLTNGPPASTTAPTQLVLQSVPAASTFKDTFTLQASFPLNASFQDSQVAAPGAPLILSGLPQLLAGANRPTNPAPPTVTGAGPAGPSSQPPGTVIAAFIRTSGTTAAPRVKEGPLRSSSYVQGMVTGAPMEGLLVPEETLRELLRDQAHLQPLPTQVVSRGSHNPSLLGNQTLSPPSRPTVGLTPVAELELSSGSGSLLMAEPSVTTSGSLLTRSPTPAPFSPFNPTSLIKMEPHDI
# In short: as §1
# ELK4 = biological target: T6, ELK4 (Homo sapiens, UniProt P28324-2 1-405)
# T6 sequence: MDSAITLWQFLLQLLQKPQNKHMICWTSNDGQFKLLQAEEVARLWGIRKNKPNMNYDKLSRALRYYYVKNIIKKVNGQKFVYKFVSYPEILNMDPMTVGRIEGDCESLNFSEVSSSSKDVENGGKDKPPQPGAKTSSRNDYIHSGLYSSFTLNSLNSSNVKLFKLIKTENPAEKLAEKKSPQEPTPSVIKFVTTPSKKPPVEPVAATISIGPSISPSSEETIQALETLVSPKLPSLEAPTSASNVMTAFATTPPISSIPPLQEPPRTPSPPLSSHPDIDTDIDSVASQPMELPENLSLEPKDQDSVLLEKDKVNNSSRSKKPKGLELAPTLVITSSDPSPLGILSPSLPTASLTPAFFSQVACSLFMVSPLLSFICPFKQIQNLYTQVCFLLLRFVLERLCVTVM
# In short: as §1
# ETV1 = ETV1 (Homo sapiens, UniProt P50549 1-477)
# Sequence of ETV1 (P50549 whole entry): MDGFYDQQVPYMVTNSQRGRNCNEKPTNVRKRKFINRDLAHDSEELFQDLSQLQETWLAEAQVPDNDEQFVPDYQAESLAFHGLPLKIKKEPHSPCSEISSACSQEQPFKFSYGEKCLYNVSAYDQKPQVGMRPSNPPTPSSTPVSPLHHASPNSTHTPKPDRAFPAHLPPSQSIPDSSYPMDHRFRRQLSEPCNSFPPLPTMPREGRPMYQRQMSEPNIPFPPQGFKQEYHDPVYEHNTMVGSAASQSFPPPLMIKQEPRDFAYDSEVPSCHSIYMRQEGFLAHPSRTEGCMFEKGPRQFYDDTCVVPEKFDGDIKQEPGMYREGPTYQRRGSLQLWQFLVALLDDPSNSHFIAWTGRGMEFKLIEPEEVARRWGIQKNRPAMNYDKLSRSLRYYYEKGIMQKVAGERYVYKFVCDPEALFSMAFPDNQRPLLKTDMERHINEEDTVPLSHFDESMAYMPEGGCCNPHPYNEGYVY
# In short: as §1
# ETS2 = biological target: T7, ETS2 (Homo sapiens, UniProt P15036 1-469)
# T7 sequence: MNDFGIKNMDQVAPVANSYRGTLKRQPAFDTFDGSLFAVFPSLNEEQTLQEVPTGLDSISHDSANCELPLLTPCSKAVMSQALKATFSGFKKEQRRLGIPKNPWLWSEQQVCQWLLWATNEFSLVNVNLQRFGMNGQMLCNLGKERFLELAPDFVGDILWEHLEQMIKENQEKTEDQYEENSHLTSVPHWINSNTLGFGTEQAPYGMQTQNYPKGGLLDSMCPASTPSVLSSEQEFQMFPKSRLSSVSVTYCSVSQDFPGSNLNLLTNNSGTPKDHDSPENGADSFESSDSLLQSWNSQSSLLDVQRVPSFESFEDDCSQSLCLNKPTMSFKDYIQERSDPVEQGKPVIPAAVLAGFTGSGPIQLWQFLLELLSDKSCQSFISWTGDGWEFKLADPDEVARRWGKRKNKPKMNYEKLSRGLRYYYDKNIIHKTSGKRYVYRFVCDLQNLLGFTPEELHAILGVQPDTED
# In short: as §1
# SPDEF = biological target: T8, SPDEF (Homo sapiens, UniProt O95238 1-335)
# T8 sequence: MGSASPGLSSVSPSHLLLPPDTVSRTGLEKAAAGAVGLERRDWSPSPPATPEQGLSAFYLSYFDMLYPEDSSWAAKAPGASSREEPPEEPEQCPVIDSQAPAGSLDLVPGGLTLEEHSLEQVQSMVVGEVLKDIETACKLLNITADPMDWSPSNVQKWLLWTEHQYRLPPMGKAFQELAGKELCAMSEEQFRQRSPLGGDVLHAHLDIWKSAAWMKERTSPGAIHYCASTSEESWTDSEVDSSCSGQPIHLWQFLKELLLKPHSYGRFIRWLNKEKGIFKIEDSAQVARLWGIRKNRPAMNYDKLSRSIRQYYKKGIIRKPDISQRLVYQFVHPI
# In short: as §1
# ETV7 = biological target: T9, ETV7 (Homo sapiens, UniProt Q9Y603 1-341)
# T9 sequence: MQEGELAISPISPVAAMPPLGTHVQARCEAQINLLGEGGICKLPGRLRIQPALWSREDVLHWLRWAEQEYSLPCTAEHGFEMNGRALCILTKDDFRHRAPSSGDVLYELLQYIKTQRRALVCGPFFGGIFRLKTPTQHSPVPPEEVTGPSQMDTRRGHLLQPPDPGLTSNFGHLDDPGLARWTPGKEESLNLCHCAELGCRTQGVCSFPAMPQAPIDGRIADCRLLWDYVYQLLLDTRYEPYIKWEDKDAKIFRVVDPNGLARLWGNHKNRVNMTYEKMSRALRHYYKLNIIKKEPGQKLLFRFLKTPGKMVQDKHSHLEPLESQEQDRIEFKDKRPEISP
# In short: as §1
# ETV3 = biological target: T10, ETV3 (Homo sapiens, UniProt P41162-2 1-143)
# T10 sequence: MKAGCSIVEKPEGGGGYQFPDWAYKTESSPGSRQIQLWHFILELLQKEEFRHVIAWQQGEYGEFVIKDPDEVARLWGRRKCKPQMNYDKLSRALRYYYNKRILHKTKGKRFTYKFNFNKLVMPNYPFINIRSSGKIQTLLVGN
# In short: as §1
# ETV6 = ETV6 (Homo sapiens, UniProt P41212 1-452)
# Sequence of ETV6 (P41212 whole entry): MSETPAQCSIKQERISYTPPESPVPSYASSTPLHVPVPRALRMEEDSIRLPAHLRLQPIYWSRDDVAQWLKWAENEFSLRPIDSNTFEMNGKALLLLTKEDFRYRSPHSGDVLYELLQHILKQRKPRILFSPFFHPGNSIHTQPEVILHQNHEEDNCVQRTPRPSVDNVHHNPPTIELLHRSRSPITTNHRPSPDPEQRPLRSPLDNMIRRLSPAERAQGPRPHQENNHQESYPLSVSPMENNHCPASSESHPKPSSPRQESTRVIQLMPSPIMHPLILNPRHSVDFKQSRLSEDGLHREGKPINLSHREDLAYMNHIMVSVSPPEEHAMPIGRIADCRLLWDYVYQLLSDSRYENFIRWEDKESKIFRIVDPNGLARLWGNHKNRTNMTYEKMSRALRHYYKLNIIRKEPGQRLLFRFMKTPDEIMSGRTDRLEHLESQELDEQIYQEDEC
# In short: as §1
sequence,measurement,setting,value
GAAGCC,binding signal,ELK1,"1.06 fold enrichment (6-mer frequency, TF over GST control)"
same,binding signal,GABPA,"1 fold enrichment (6-mer frequency, TF over GST control)"
same,binding signal,ERG,"1.08 fold enrichment (6-mer frequency, TF over GST control)"
same,binding signal,ELK3,"1.05 fold enrichment (6-mer frequency, TF over GST control)"
same,binding signal,ETV5,"1.07 fold enrichment (6-mer frequency, TF over GST control)"
same,binding signal,SPIC,"1 fold enrichment (6-mer frequency, TF over GST control)"
same,binding signal,ELF4,"1.04 fold enrichment (6-mer frequency, TF over GST control)"
same,binding signal,ELK4,"1.01 fold enrichment (6-mer frequency, TF over GST control)"
same,binding signal,ETV1,"1.04 fold enrichment (6-mer frequency, TF over GST control)"
same,binding signal,ETS2,"1.01 fold enrichment (6-mer frequency, TF over GST control)"
same,binding signal,SPDEF,"1.01 fold enrichment (6-mer frequency, TF over GST control)"
same,binding signal,ETV7,"1.12 fold enrichment (6-mer frequency, TF over GST control)"
same,binding signal,ETV3,"1 fold enrichment (6-mer frequency, TF over GST control)"
same,binding signal,ETV6,"1.09 fold enrichment (6-mer frequency, TF over GST control)"
